# Bioassay records: PubChem, National Center for Advancing Translational Sciences (NCATS)
# KB-3-1 cytotox – qHTS assay for MDR1-selective chemotherapeutics: Primary screen using the parental adenocarcinoma cell KB-3-1. KB-3-1 viability, CellTiter-Glo ATP luminescence, 72 h. Potency, µM (highest dose often 46.1 µM), usual class: cytotoxic. 1.4% of 400,000 active; also: potency is read from the fitted curve at half-maximal effect; % is scaled to controls: 0 for no effect and ±100 for the full control effect; nearly all actives have a fitted effect of over 60% in size
#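 Cytotoxicity measured as CellTiter-Glo luminescence after 72 h at 37 C. Compound titrations were pinned onto drug-naive KB-3-1 parental adenocarcinoma cells grown in DMEM with 10% FBS, and normalized data fitted to concentration-response curves.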
# KB-V1 cytotox – qHTS assay for MDR1-selective chemotherapeutics: Primary screen using the drug-selected MDR subline cells KB-V1 | 3.4% of 400,000 active | KB-V1 MDR cells viability, CellTiter-Glo, 72 h | Potency, µM (top dose mostly 46.1 µM), hits mostly cytotoxic | AID 1347076, 2019; also: potency is read from the fitted curve at half-maximal effect; % is scaled to controls: 0 for no effect and ±100 for the full control effect; nearly all actives have a fitted effect of over 60% in size
#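 KB-V1 cells (P-gp-expressing MDR subline of KB-3-1) in phenol-red-free DMEM with 10% FBS were exposed to library compounds over a concentration series for 72 h at 37 degrees C. Viability read by CellTiter-Glo luminescence; concentration-effect curves fitted after normalization.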
# SW480 rereplic – A quantitative high throughput screen for small molecules that induce DNA re-replication in SW480 colon adenocarcinoma cells; SW480 DNA re-replication, Hoechst DNA content imaging, 48 h; Potency, µM (titrated, usually from 46.1 µM), for inactives: at the highest dose re-replication activation, most hits filed as activators; 1.8% of 340,000 active; AID 624297, 2012; also: potency is read from the fitted curve at half-maximal effect; % of control where 0% means no effect; nearly all actives have a fitted effect of over 55% in size
#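 DNA re-replication was detected as more nuclei of elevated Hoechst intensity after 48 hr exposure to compound (23 nL pinned per well of 250 cells).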
# IL-1B inflam inh – qHTS for Inhibitors of Inflammasome Signaling: IL-1-beta AlphaLISA Primary Screen | THP-1 LPS/ATP IL-1B secretion, AlphaLISA, 16 h; hits give low values | 4.7% of 360,000 active | activity change, % at 57.5 µM; in the data active = activity change below about -50%; inconclusive = mostly about -30% to -49%; also: % is scaled to controls: 0 for no effect and ±100 for the full control effect
#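 Secreted IL-1B measured by AlphaLISA bead assay after 16 h compound exposure of THP-1 cells; compounds (final up to 57.5 uM) added 1 h before LPS (250 ng/mL) and ATP (1.25 mM) stimulation; lower signal means less secretion.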
# MCF10A rereplic – A quantitative high throughput screen for small molecules that induce DNA re-replication in MCF 10a normal breast cells | MCF 10A DNA re-replication, Hoechst nuclear intensity, 48 h | Potency, µM (series often up to 46.1 µM), for the others: at the highest dose activity, positive = re-replication, actives largely listed as activators | 2.9% of 350,000 active; also: potency is read from the fitted curve at half-maximal effect; % of control where 0% means no effect; nearly all actives have a fitted effect of over 50% in size
# The depositor's hits bear a star; i = inactive; u = inconclusive; x = no result given; ! = not active in a repeat; [ ] = remark or other dose. Hits are enriched below; roughly 9.9% of the tested compounds scored in any of these assays. Unless noted, calls follow the shape of the dose curve; as a rule, active = well fitted curve in the direction sought with a large enough effect; inconclusive = small, poorly fitted or top-dose-only effect, or another doubt; inactive = no such curve, though single readings can be large; an effect the other way counts as inactive or inconclusive.
SMILES,KB-3-1 cytotox,KB-V1 cytotox,SW480 rereplic,IL-1B inflam inh,MCF10A rereplic
COc1cccc(Cn2cnc(-c3ccccc3OC)c2C2CC2)c1,u,18µM*,x,0,x
O=C(Nc1ccccc1Cl)C(Cl)C(=O)c1ccccc1 (centres undefined),i,i,6%,-68*,2%
COc1cccc(Nc2nc(-c3ccccc3)nc3ccccc23)c1,i,i,u,-73*,u
COc1ccc(NC(=O)c2sc3nc(-c4cccnc4)ccc3c2N)cc1,i,i,15µM*,-13,u
COc1ccccc1/C=C/C=N\N1CCN(Cc2ccccc2Cl)CC1,i,16µM*,5%,-24,u
O=c1c2sc3nc(N4CCOCC4)c4c(c3c2ncn1CCc1ccccc1)CCCC4,i,2.3µM*,-7%,-7,u
O=C(CN1CCCCC1)NNc1nc(-c2ccccc2)c2cc(Br)ccc2n1,i,u,0%,-6,-1%
CCC(=O)NC1=C(NC(C)c2ccccc2)C(=O)c2ccccc2C1=O (centres undefined),i,u,-1%,18,1%
COc1ccc(CC(N)c2csc(Nc3ccc(C(C)=O)cc3)n2)cc1 (centres undefined),i,i,x,-14,x
COc1ccc(/C=C/C(=O)NCc2c(C)nn(C)c2C)cc1COc1ccc(Br)cc1,i,i,u,-29,3.7µM*
Cc1cccc(CSc2ncc(Cl)c(C(=O)Nc3sc4c(c3C#N)CCCC4)n2)c1,i,i,x,x,x
Fc1ccc(Nc2nc(N3CCOCC3)nc(N3CCOCC3)n2)cc1,i,i,13%,u,-1%
CCc1nc(-c2ccc(C)c(S(=O)(=O)N3CCN(c4ccc(C(C)=O)cc4)CC3)c2)no1,i,i,x,x,x
O=[N+]([O-])c1ccccc1OCCCn1cnc2ccccc21,i,7.3µM*,2%,-24,2%
COc1cc(/C=C2/C(=O)NN(c3ccc(C)c(Cl)c3)C2=O)cc([N+](=O)[O-])c1O,i,i,-33%,-9,0%
C=CCC[C@@H](Cc1ccc(F)cc1)C(=O)OC[C@@H](Cc1c[nH]c2ccccc12)NC(=O)[C@@H](CC=C)CC(=O)NCCO,i,i,u,-65*,u
c1coc(C2=NC(c3ccco3)C(c3ccco3)N2)c1 (centres undefined),i,i,-7%,-14,5%
OCC1OC(n2cnc3c(=S)nc[nH]c32)CC1O (centres undefined),u,u,4%,15,u
N#C/C(=C/c1ccc(F)cc1)c1nnc(NC(=O)c2ccccc2)s1,i,i,-5%,-7,u
O=c1cc(-c2ccccc2F)oc2ccccc12,i,u,-1%,-29,15%
CN1CCN(C(=O)c2ccc(Cl)cc2)CC1,i,i,-3%,7,0%
CSc1ccc(C2C(C#N)=C(N)Oc3cc4c(cc32)OCO4)cc1 (centres undefined),i,4.6µM*,u,-18,u
CN(C)c1ccc(C(=C2C=CC(=[N+](C)C)C=C2)c2ccc(N(C)C)cc2)cc1,2.6µM*,i,u,x,3%
Cc1noc(/C=C/c2ccc(-c3ccccc3Cl)o2)c1[N+](=O)[O-],i,i,2%,0,17%
Cc1ccc(-c2noc(CCC(=O)N3CCCc4ccccc43)n2)cc1,i,23µM*,-3%,-30,14%
SMILES,KB-3-1 cytotox,KB-V1 cytotox,SW480 rereplic,IL-1B inflam inh,MCF10A rereplic
CCOC(=O)Nc1sc2c(c1C(N)=O)CCCC2,i,i,x,x,x
CCOC(=O)c1nn(-c2cccc(Cl)c2)c2nc(CC(C)C)c(C#N)c(=O)n12,i,u,-8%,7,23µM*
COc1ccc(NC(=O)CNS(=O)(=O)c2ccccc2)cc1Cl,i,u,u,-17,8.2µM*
N#C/C(=C/c1ccc(-c2ccccc2[N+](=O)[O-])o1)C(N)=O,i,i,6%,-9,6%
CCNC(=S)NNC(=O)c1cc(Br)cs1,i,i,16µM*,6,3%
COc1ccc(N(CC(=O)NCC2CCCO2)S(=O)(=O)c2ccc(C)cc2)cc1OC (centres undefined),i,21µM*,20%,-2,5%
Cc1ccc(-n2nc(C)c3c(C(=O)Nc4ccc(C)cc4Cl)cc(C)nc32)cc1,i,i,x,x,x
CCOc1ccc(/C=C/c2ccnc3ccccc23)cc1OCC,i,u,x,x,x
CCN(CC)S(=O)(=O)c1nnc(NC(=O)COc2ccc(Cl)cc2)s1,i,i,x,x,x
CCCCNc1c(-c2cccc(SC3CCCCC3)c2)nc2ccc(Cl)cn12,u,u,-4%,-9,26µM*
COc1ccc(/C=C/C(=O)c2ccc3c4c(cccc24)CC3)cc1,u,u,u,-78*,18µM*
CCOC(=O)c1ccc(NC(=O)N2CCN(CCc3ccccc3)CC2)cc1,i,i,-10%,-16,-5%
Cc1ccc(S(=O)(=O)N2CC3(O)CN(C(=O)OC(C)C)N(C(=O)OC(C)C)CC3(OC(=O)Nc3c(C)noc3C)C2)cc1 (centres undefined),i,i,x,-16,x
O=C(N/N=C/c1ccc[nH]1)c1ccccc1OCc1ccc(F)cc1,i,i,-16%,-1,7%
COc1cccc(NC(=O)CSc2nc3cc(OC)c(OC)cc3c3nc(-c4ccccc4)nn23)c1,i,u,x,x,x
O=C(c1csc2c1CCCC2)N1CCN(c2ncccn2)CC1,i,16µM*,2%,31,-2%
Cn1c(=O)c2c(nc(SCCN3CCOCC3)n2C)n(C)c1=O,i,i,-9%,7,9%
c1ccc(-c2nc3ccccn3c2NCc2ccc3c(c2)OCO3)cc1,i,i,0%,u,23%
CC(=O)c1cccc(NC(=O)c2cccc(NC(=O)c3ccco3)c2)c1,i,i,-35%,26,12%
O=C(Nc1nc(-c2ccc(Cl)cc2Cl)cs1)c1ccc(OCC2CCCO2)cc1 (centres undefined),i,9.2µM*,-10%,2,16%
CCOC(=O)c1ccc(OC(=O)c2cn(-c3cccc(OC)c3)c(=O)c3ccccc23)cc1,i,i,x,x,x
